From PubChem
VACV Venus inh: inhibitors of vaccinia virus (Venus reporter); Vaccinia virus Venus reporter expression, fluorescence; AID 720580; Potency, µM (top dose mostly 36.5 µM), actives largely listed as inhibitors; 330,000 tested, 0.46% active; calls by dose curve; tested in A549 cells; further: nearly all actives have a fitted effect of over 30% in size
Vaccinia mCherry: vaccinia inhibition (mCherry reporter) | Vaccinia virus mCherry reporter infection, fluorescence | AID 720579 | 310,000 tested, 0.63% active | Potency, µM (top dose mostly 36.5 µM), hits mostly inhibitors; calls by dose curve; tested in A549 cells; further: nearly all actives have a fitted effect of over 35% in size
FMDV antiviral: foot and mouth disease virus antiviral activity. Potency, µM (series often up to 57.9 µM), hits mostly inhibitors. FMDV antiviral cell-based qHTS. 410,000 tested, 1.2% active; calls by dose curve; tested in HEK293T cells; further: read-out not given here; nearly all actives have a fitted effect of over 45% in size
HCMV antiviral: human cytomegalovirus inhibition | HFF cells, HCMV-luciferase reporter, 72 h; active compounds read low | activity change, negative = inhibition, % at 57.5 µM | 410,000 tested, 4.5% active | AID 1259415; in the data active means activity change below about -60%; inconclusive means no clear call, values can overlap the other calls; inactive means above about -39%
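Screen run at 2 compound doses on HFFs infected with reporter HCMV, MOI 1 PFU/cell. Luciferase activity from cell lysates at 72 h post infection gave inhibition relative to buffer-only and Salinomycin wells.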
HCV inh: inhibitors of hepatitis C virus infection. Huh7.5.1 HCVcc-Cre infection, luciferase reporter, 44 h. Potency, µM (doses to about 41.8 µM), usual class: inhibitors. 340,000 tested, 3.4% active. AID 651820; active means well fitted inhibition curve with a large enough effect; inconclusive means small, poorly fitted or top-dose-only effect, or another doubt; inactive means no such curve, though single readings can be large or run the other way
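1,000 cells/well; 4 h culture; + compound; + HCVcc-Cre (~0.5 moi); 44 h; luciferase substrate, RT 15 min; read 15 sec.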
Of the large screens only hits and unclear results are named; the others gave an inactive call. The list is not random: actives were taken first. Their share in the collection is about 7.3%.

Cc1ccc(-n2ncc(C(=O)NCCc3c[nH]c4ccccc34)c2C2CCN(C(=O)OC(C)(C)C)CC2)cc1C	Vaccinia mCherry inconclusive (no result: HCV inh)
CCOC(=O)c1c(C)[nH]c(C)c1S(=O)(=O)N1CCC(C(=O)Nc2ccc(F)cc2F)CC1	none (no result: HCV inh)
CCOC(=O)c1ccc(NC(=O)N2CCN(CCc3ccccc3)CC2)cc1	HCV inh inconclusive (no result: VACV Venus inh, Vaccinia mCherry)
S=C(NC1CCCC1)N1CCN(c2cccc(Cl)c2)CC1	FMDV antiviral inconclusive, HCMV antiviral inconclusive, HCV inh 13µM (no result: VACV Venus inh, Vaccinia mCherry)
CC1CCC2(C(=O)O)CCC3(C)C(=CCC4C3(C)CCC3[C@@]4(C)CC(O)C(O)[C@@]3(C)CO)C2C1C (some centres not stated)	none (no result: HCMV antiviral, HCV inh)
Cc1cc(NC(=O)c2ccc3c(c2)OCCO3)ccc1NC(=O)c1cc2ccccc2o1	HCV inh 11µM (no result: VACV Venus inh, Vaccinia mCherry)
COc1cccc(-n2cc(C(=O)Nc3ccccc3C(N)=O)c3ccccc3c2=O)c1	HCMV antiviral -79.8 (no result: HCV inh)
COc1ccc(C(=O)/C=C/c2cn(CC(O)CN3CCN(C)CC3)c3ccccc23)cc1OC (configuration not stated)	VACV Venus inh inconclusive, Vaccinia mCherry inconclusive, HCMV antiviral -78.2
CC[C@@]1(O)C(=O)OCc2c1cc1n(c2=O)Cc2cc3c(N)cccc3nc2-1	VACV Venus inh inconclusive, Vaccinia mCherry inconclusive, FMDV antiviral inconclusive, HCMV antiviral -99.4
O=C(Nc1nc(-c2ccc(S(=O)(=O)N3CCCC3)cc2)cs1)c1ccco1	Vaccinia mCherry inconclusive, FMDV antiviral inconclusive, HCMV antiviral -65, HCV inh inconclusive
CCN(CC)CCOC(=O)c1ccc(NC(=O)CCCN2C(=O)S/C(=C/c3ccc(OC)cc3)C2=S)cc1	FMDV antiviral 3.55µM, HCV inh 14.1µM (no result: HCMV antiviral)
CCC(C)SCc1nc2ccccc2[nH]1 (configuration not stated)	HCMV antiviral -63
CN(C)c1ccc(/C=C/c2cnnc3ccccc23)cc1	none (no result: FMDV antiviral, HCMV antiviral, HCV inh)
CCOc1ccc(CCN2C(=S)N([C@@H](Cc3ccccc3)CN3CCC[C@@H]3CN3C(=S)NC[C@@H]3Cc3ccc(O)cc3)C[C@@H]2CC(C)C)cc1	none (no result: HCV inh)
O=C(c1ccc2c(c1)OCO2)N(Cc1cc2cc3c(cc2nc1N1CCOCC1)CCC3)CC1CCCO1 (configuration not stated)	none (no result: HCMV antiviral, HCV inh)
Cc1cc(C)c(S(=O)(=O)NCC(c2ccc(N(C)C)cc2)N2CCc3ccccc32)c(C)c1 (configuration not stated)	none (no result: HCV inh)
CNc1ccc(/C=C/c2ccccc2)cc1	none (no result: FMDV antiviral, HCMV antiviral, HCV inh)
Cc1nn(C(=O)c2ccc(Br)cc2)c(C)c1S(=O)(=O)N1CCOCC1	none (no result: HCV inh)
O=C(Nc1ccc(F)cc1)C1C(c2ccccc2)C1(Cl)Cl (configuration not stated)	FMDV antiviral inconclusive, HCMV antiviral -68.1
O=C(N/N=C/c1ccc([N+](=O)[O-])cc1)c1cccc2cc[nH]c12	none (no result: VACV Venus inh, Vaccinia mCherry)
Cc1ccc(S(=O)(=O)CCC(=O)Nc2nnc(-c3ccc(F)cc3)o2)cc1	VACV Venus inh inconclusive, Vaccinia mCherry inconclusive
COc1ccc(NC(=O)c2cc(S(=O)(=O)NCCC3=CCCCC3)ccc2F)cc1	Vaccinia mCherry inconclusive, HCMV antiviral -80 (no result: HCV inh)
CCOC(=O)c1cccc(NC(=O)NCc2ccc3c(c2)CCN3C(=O)c2ccccc2)c1	VACV Venus inh inconclusive, Vaccinia mCherry inconclusive, FMDV antiviral 40µM, HCMV antiviral inconclusive (no result: HCV inh)
CN(C)CCCN(C(=O)c1ccc2c(c1)CCCC2)c1nc2ccc(F)cc2s1	VACV Venus inh inconclusive, Vaccinia mCherry inconclusive, HCV inh 7.9µM
COc1cccc(-c2nc(C(=O)NCC3CCCO3)cc3c2[nH]c2ccccc23)c1 (configuration not stated)	Vaccinia mCherry inconclusive, FMDV antiviral inconclusive, HCV inh 11.2µM
Cc1ccc(S(=O)(=O)N2CCCc3cc(NS(=O)(=O)c4ccc(F)c(C)c4)ccc32)cc1	VACV Venus inh inconclusive, Vaccinia mCherry inconclusive, HCMV antiviral -60 (no result: HCV inh)
COc1ccc2nc(Nc3nc(CSc4ccc(C)cc4)cc(=O)[nH]3)nc(C)c2c1	HCMV antiviral -67
CN(c1ccccc1)S(=O)(=O)c1cccc(NC(=O)c2cc(=O)c3ccccc3o2)c1	FMDV antiviral 32µM, HCMV antiviral -66, HCV inh 11µM
CCOc1ccc(C(=O)OCc2cc(=O)n3nc(C4CCCCC4)sc3n2)cc1	FMDV antiviral inconclusive (no result: HCV inh)
CC[C@@]1(O)C(=O)OCc2c1cc1n(c2=O)Cc2cc3c(CN(C)C)c(O)ccc3nc2-1	VACV Venus inh inconclusive, Vaccinia mCherry inconclusive, HCMV antiviral -97.3, HCV inh inconclusive
COc1ccc(CNc2nc(-c3ccccc3)nn2S(=O)(=O)c2ccccc2)cc1	none (no result: HCV inh)
C#CC[N+](CC)(CC)CC#Cc1ccccc1	Vaccinia mCherry inconclusive
Cc1nc2sc(C(N)=O)c(N)c2c(-c2ccc(Br)cc2)c1C(=O)Nc1ccc(Cl)cc1	FMDV antiviral inconclusive, HCMV antiviral -77.9 (no result: HCV inh)
COc1ccc(-n2c(CN3CCOCC3)nc3ccc([N+](=O)[O-])cc3c2=O)c(OC)c1	none
Cc1ccc(S(=O)(=O)N2CCCc3cc(NS(=O)(=O)c4ccc(C)c(C)c4)ccc32)cc1	none (no result: HCV inh)
OC(C[n+]1ccccc1Cl)c1ccccc1 (configuration not stated)	none (no result: FMDV antiviral, HCMV antiviral, HCV inh)
COc1cccc(N2CCN(C(=O)c3ccc(CS(=O)c4cccc(Cl)c4)o3)CC2)c1 (configuration not stated)	HCMV antiviral -69.5 (no result: HCV inh)
COc1cc(-c2c(-c3ccc4c(c3)OCO4)noc2-c2ccsc2)cc(OC)c1OC	none (no result: FMDV antiviral, HCMV antiviral, HCV inh)
COc1ccc(-c2noc(N3CCC(C(=O)N4CCN(c5cccc(C)c5C)CC4)CC3)n2)cc1	none (no result: HCV inh)
COc1ccccc1NC(=O)Cn1c(O)c(N=NC(=O)c2ccccc2O)c2ccccc21	FMDV antiviral inconclusive, HCMV antiviral -106.8 (no result: VACV Venus inh, Vaccinia mCherry)
COc1ccc(CC(=O)NCCS(=O)(=O)N2CCN(c3ccccc3OC)CC2)cc1	none
COc1ccc(OC)c(NC(=O)c2ccc3c(c2)C(=O)N(CC2CCCO2)C3=O)c1 (configuration not stated)	HCMV antiviral -66.5
O=C(COc1ccc(Cl)cc1Br)Nc1cccc(S(=O)(=O)N2CCCC2)c1	HCV inh inconclusive (no result: VACV Venus inh, Vaccinia mCherry)
CCN(CC)CCNC(=S)NC(=O)c1cn(-c2ccccc2)nc1-c1ccc(OC)cc1	HCMV antiviral inconclusive, HCV inh 22µM (no result: VACV Venus inh, Vaccinia mCherry)
CCc1cc2c(cc3c(=O)n(CC(=O)N4CCCCC4)nc(CC)n32)s1	none (no result: HCV inh)
CN(c1ncnc(N)c1[N+](=O)[O-])C1CCS(=O)(=O)C1 (configuration not stated)	HCMV antiviral -74 (no result: VACV Venus inh, Vaccinia mCherry)
C/C(=N/Nc1ccnc2cc(Cl)ccc12)c1ccc(N)cc1	VACV Venus inh inconclusive, Vaccinia mCherry 8.91µM, HCV inh inconclusive
Cc1cc(C)c2nc(SC(C)C#N)cc(C)c2c1 (configuration not stated)	HCV inh 10µM (no result: Vaccinia mCherry)
CCOC(=O)c1cc(C)n(CC2CCC(C(=O)Nc3ccc(C(C)=O)cc3)CC2)c1C (configuration not stated)	FMDV antiviral inconclusive (no result: HCV inh)
CN1/C(=C\C=O)C(C)(C)c2ccccc21	none
CC1(Cc2ccccc2OC(F)(F)F)C(=O)Nc2cc(-c3ccccc3Cl)ccc21 (configuration not stated)	none (no result: HCV inh)
